Source: PubChem BioAssay (several laboratories)
HDAC3 inh: inhibitors of human histone deacetylase 3; O15379; 320,000 compounds, 0.15% hits; inhibition, % at 8.3 µM; recombinant HDAC3, fluorogenic peptide/trypsin coupled, fluorescence; in the data active = inhibition above about 26%, passing the limit was not always enough
PKD1 kinase inh: blocks activity of human protein kinase D1; Q15139; inhibition, % (concentration not given with the values); PKD1 kinase fluorescence polarization assay; 200,000 compounds, 0.056% hits
LANA-H2A inh: blocks KSHV LANA binding to histone H2A/H2B. cell-free LANA-H2A/H2B peptide, fluorescence polarization. 320,000 compounds, 0.6% hits. inhibition, % (test concentration not listed). Q9QR71; in the data active = inhibition mostly above about 10%, no sharp cut-off; inactive = mostly below about 6.7%
GRK2 aptamer HTS: human GRK2 inhibition via aptamer displacement; inhibition of aptamer binding, % at 10 µM; bead flow cytometry, FAM-aptamer displacement from GRK2; 330,000 compounds, 0.59% hits;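 active = inhibition of aptamer binding above 40%, roughly 3 SD of noise, on plates passing a quality check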;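 note: median bead fluorescence of bound FAM aptamer so fluorescent compounds give negative values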
VLA-4 inh: inhibition in a human VLA-4 binding assay; AID 2557; 330,000 compounds, 0.2% hits; P13612; VLA-4 expressing cells, ligand binding flow cytometry; inhibition, % (about 7 µM as worked out from the volumes in the protocol)
DSG3 Ab inh: inhibitors of pemphigus antibody binding to human desmoglein-3. DSG3-coupled beads, scFv-anti-DSG3-GFP binding, flow cytometry; active compounds read low. binding (percent of control), % at 10 µM. P32926. 310,000 compounds, 0.48% hits;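 active = binding more than 3 SD below its plate's average and above zero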;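 note: hits lower antibody fragment binding to DSG3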
* marks the source's active call; other numbers are inactive results; i = inactive; / = no result shown; + = active, no number. Hits are enriched below; roughly 1.8% of the tested compounds scored in any of these assays. Cut-off read from the data, not from the text of the source, unless noted: active = inhibition above about 50%; inactive = the rest.

SMILES	HDAC3 inh	PKD1 kinase inh	LANA-H2A inh	GRK2 aptamer HTS	VLA-4 inh	DSG3 Ab inh
CSc1sc(C(=O)NCC2CC2)c2c1S(=O)(=O)N(C)c1ccccc1-2	/	/	2.1	2.0	5.3	92.7*
COc1cccc(NC(=O)/C=C/c2ccc(S(=O)(=O)N3CCOCC3)cc2)c1	7.2	/	0.2	0.0	5.5	73.3*
O=C(c1ccc(O)cc1)c1ccc(C(=O)c2ccc(O)cc2)cc1	-3.6	0.3	13.5*	0.0	-0.5	95.0
O=C(Cn1cc(C(=O)c2cccs2)c2ccccc21)NC1CCCCC1	7.9	3.0	1.8	0.0	-1.2	45.3*
CCCCN(CC)CCCNC(=O)c1cc2cc3ccc(C)cc3nc2o1	-42.8	/	-1.2	1.0	6.7	69.4*
O=C(Cn1cc(C(=O)c2ccco2)c2ccccc21)NC1CCCC1	-3.3	-2.9	-3.4	1.0	-7.5	/
COc1ccc(C(=O)n2nc(-c3ccco3)nc2N)cc1	84.1*	-2.7	8.7	5.0	3.1	111.8
CC(NC(=O)/C=C/c1ccco1)c1nc2ccccc2n1Cc1c(Cl)cccc1Cl (centres undefined)	11.2	-10.6	-7.8	0.0	6.1	101.4
CCN1/C(=C/c2ccc3cc(C)ccc3[n+]2C)Sc2ccc3sccc3c21	/	-3.3	/	/	/	3.0*
O=C(Cn1ccc2cc(S(=O)(=O)N3CCCC3)ccc21)NCCc1ccccc1	5.3	/	11.6*	0.0	3.3	97.8
COCCn1c(=O)[nH]c(=O)c2c1nc(-c1ccc(-c3ccc(Cl)cc3[N+](=O)[O-])o1)n2Cc1ccccc1	-1.8	-0.1	5.4	4.0	7.7	95.8
CC(=O)c1ccc(NC(=S)N2CCN(c3cccc(Cl)c3)CC2)cc1	1.1	-1.4	-0.5	0.0	-2.5	97.2
CC1CCN(C2(O)C(=O)Nc3ccc([N+](=O)[O-])cc32)CC1 (centres undefined)	1.1	4.5	2.0	2.0	0.8	96.1
CCc1ccc(S(=O)(=O)Nc2cccc(-c3ccc4nnc(C)n4n3)c2)s1	-0.4	/	-7.8	0.0	-6.2	106.3
CSCC[C@H](NC(=O)c1ccco1)c1nnc2ccccn12	1.9	/	0.1	0.0	0.0	100.7
N#Cc1c(SCc2c(Cl)cccc2Cl)nc(N)[nH]c1=S	1.0	/	11.2*	3.0	-4.8	100.2
C[C@H](NC(=O)Cc1cccc2ccccc12)C(=O)NCc1ccccc1	-3.3	-0.9	16.4*	1.0	2.3	91.5
O=C1CC(C(=O)Nc2ccc(Cl)cc2)n2ncnc2N1 (centres undefined)	1.3	-3.5	-1.4	1.0	-2.3	-8.7*
Cc1nc(SCC(=O)N2CCCC2=O)nc(C)c1C	-3.3	/	-2.9	0.0	-1.4	117.3
CC(C)CCN1C(=O)c2cccc3c(N)ccc(c23)C1=O	-0.2	/	14.4*	0.0	i	108.4
COc1ccc(S(=O)(=O)CCC(=O)N2CCN(c3ccc(C(C)=O)cc3)CC2)cc1	4.5	/	13.1*	2.0	2.0	126.9
CCN1CCN(C(c2ccccc2)c2nnnn2CCc2ccc(OC)c(OC)c2)CC1 (centres undefined)	-5.8	-5.1	15.0*	1.0	-2.3	108.9
CCOC(=O)c1cc(-c2ccccc2)nc2nc(N(CC)CC)sc12	-3.1	/	1.0	2.0	-4.0	/
CCOCc1c(C(=O)NCc2ccccc2CN2CCCC2)oc2ccccc12	4.8	/	-4.5	0.0	7.6	101.3
Cc1nc(-c2ccc(S(=O)(=O)Nc3ccc(S(N)(=O)=O)cc3)cc2)co1	5.0	/	-1.4	0.0	9.3	90.8
SMILES	HDAC3 inh	PKD1 kinase inh	LANA-H2A inh	GRK2 aptamer HTS	VLA-4 inh	DSG3 Ab inh
O=C(CN1CCN(S(=O)(=O)/C=C/c2ccccc2)CC1)NCC(F)(F)F	-1.3	/	3.5	1.0	-0.8	/
CC1=CCC(C(=O)O)(C(=O)N/N=C/c2cccs2)C(c2ccc([N+](=O)[O-])cc2)C1 (centres undefined)	10.2	-7.3	4.2	2.0	7.6	32.9*
Cc1csc2c(N(C)CCO)ncnc12	-4.8	/	-1.0	1.0	-0.1	104.1
Cc1ccsc1C(=O)N1CCN(S(=O)(=O)c2cccs2)CC1	-4.0	0.1	149.2*	2.0	0.8	118.3
COc1ccc2sc(-c3ccccc3OC)c(-c3ccc(OC)c(F)c3)c2c1	-6.0	/	-1.6	0.0	15.1	96.3
CCN(CC)c1ccc(NC(=O)CCCCC(=O)Nc2ccc(N(CC)CC)cc2)cc1	-5.8	/	2.3	0.0	9.1	87.8*
